Eya2 phos inh: blocks the phosphatase activity of human Eya2; AID 488837; Potency, µM (highest dose often 76.9 µM), for the others: at the top dose activity, negative = inhibition, most hits filed as inhibitors; recombinant Eya2, OMFP fluorescence dephosphorylation (OMFP is methylfluorescein phosphate); actives 0.006% (n = 330,000); note: potency is the fitted concentration of half-maximal effect
Target sequence (O00167 whole entry, looked up): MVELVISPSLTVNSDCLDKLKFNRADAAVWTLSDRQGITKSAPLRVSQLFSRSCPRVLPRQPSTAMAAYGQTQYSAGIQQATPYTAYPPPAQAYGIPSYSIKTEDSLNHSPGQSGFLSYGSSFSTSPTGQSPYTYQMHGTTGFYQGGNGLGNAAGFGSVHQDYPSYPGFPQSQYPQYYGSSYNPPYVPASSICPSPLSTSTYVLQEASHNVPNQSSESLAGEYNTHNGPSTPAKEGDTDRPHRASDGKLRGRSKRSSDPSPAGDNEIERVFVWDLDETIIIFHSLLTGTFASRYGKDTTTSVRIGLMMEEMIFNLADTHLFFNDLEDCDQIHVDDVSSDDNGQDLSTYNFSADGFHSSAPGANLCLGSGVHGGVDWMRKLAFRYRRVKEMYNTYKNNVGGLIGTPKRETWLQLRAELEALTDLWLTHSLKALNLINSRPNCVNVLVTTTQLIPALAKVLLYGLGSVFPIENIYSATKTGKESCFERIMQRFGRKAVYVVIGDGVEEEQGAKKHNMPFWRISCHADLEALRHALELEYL
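Eya2 protein (added as 0.2 uM solution) was preincubated with compound for 10 min at ambient temperature in 50 mM HEPES pH 7.5, 50 mM NaCl, 5 uM MgCl2, 0.05% BSA, 1 mM DTT. OMFP (added at 50 uM) then reacted 10 min; fluorescence read at 485/525 nm.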
CtBP-E1A blk: inhibitors of CtBP/E1A interaction | AlphaScreen GST-E1A/His-CtBP binding, 1536-well; stronger effect = lower value | activity change, % (no concentration beside the values) | actives 0.49% (n = 340,000); in the data active = activity change below about -65%; inconclusive = mostly about -30% to -63%
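GST-E1A and His-tagged CtBP (125 nM each as 5X stock) were preincubated with pin-transferred compound for 2 h at 37 °C in the dark, then glutathione donor and nickel acceptor beads were added for 1 h before AlphaScreen reading.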
Six1-Eya2 inh: Six1/Eya2 interaction inhibition | AlphaScreen GST-Six1/His-Eya2 binding, biochemical; stronger effect = lower value | AID 651725 | Q15475+O00167 | actives 0.56% (n = 360,000) | activity change, % (test concentration not listed); in the data active = activity change below about -65%; inconclusive = mostly about -30% to -63%
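GST-Six1 + His-Eya2 (5X stock: 250/500 nM); Tris pH 8.0, 300 mM NaCl, 0.05% BSA, 0.02% Tween 20; GSH donor/Ni acceptor beads; 1 h 37 °C dark; AlphaScreen readout.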
B2AR arrestin: recruits beta-arrestin to the human beta2-adrenergic receptor | P07550 | beta-arrestin recruitment to beta2AR, cell-based reporter | Potency, µM (series often up to 46.1 µM), without a hit: top-dose activation, actives largely listed as activators | actives 0.02% (n = 330,000) | AID 492947;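 note: potency is the fitted concentration of half-maximal effect; 0% = DMSO controls and full agonism = EC100 isoproterenol or metaproterenol; nearly all actives have a fitted effect of over 65% in size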
L3MBTL1 block: inhibitors of human L3MBTL1; actives 0.66% (n = 230,000); AlphaScreen L3MBTL1–H3K9me1 peptide binding; Potency, µM (series often up to 57.1 µM), inactives show at the top dose activity, negative = inhibition, usual class: inhibitors; Q9Y468; AID 485360; note: potency is the fitted concentration of half-maximal effect; nearly all actives have a fitted effect of over 60% in size
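Read-out is AlphaScreen signal from streptavidin donor and nickel chelate acceptor beads (10 ug/mL final each) bridging L3MBTL1 (50 nM) and biotinylated K9-monomethylated H3(1-15) peptide (75 nM), after 30 min compound exposure at room temperature.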
Starred values were filed as active, the others as inactive; ? = inconclusive; . = no result shown; [ ] = another dose, or the depositor's remark. Shown are actives, neighbours in structure and some others; about 0.9% of the full set was active somewhere. Unless noted, calls come from the whole dose curve; as a rule, active = well fitted curve in the direction sought with a large enough effect; inconclusive = small, poorly fitted or top-dose-only effect, or another doubt; inactive = no such curve, though single readings can be large; an effect the other way counts as inactive or inconclusive. Unless noted, % is set by controls: 0 for no effect and ±100 for the full control effect.

SMILES | Eya2 phos inh | CtBP-E1A blk | Six1-Eya2 inh | B2AR arrestin | L3MBTL1 block
Cc1nc2n(c(=O)c1CCN1CCC(c3noc4cc(F)ccc34)CC1)CCCC2O (stereo unspecified) | 8.5% | . | . | . | .
C[C@]12CC[C@@H]3c4ccc(O)cc4C[C@@H](CCCCCCCCCS(=O)CCCC(F)(F)C(F)(F)F)[C@H]3[C@@H]1CC[C@@H]2O (stereo partly specified) | -4.2% | . | . | . | .
CCCCc1ccc(-c2ccc(C)cc2O)nc1 | 0.6%[15.4 µM] | 39.2 | 42.5 | -0.3% | 30.0%
Cc1ccc(S(=O)(=O)Nc2cccc3cccnc23)cc1 | -0.1% | ? | -70.7* | -0.4% | .
COc1ccc(NC(=O)CN(C)C(=O)c2cccc(-n3cccc3)c2)cc1 | -14.9% | -4.9 | ? | -0.3% | 10µM*
COC(=O)c1sc2cc(C(F)(F)F)cnc2c1-c1cccnc1 | -18.8% | -15.1 | -72.1* | 0.0% | 0.8%
O=C(NN=Cc1ccc(O)cc1)c1ccccc1NS(=O)(=O)c1cccs1 | -10.7% | -18.3 | -3.2 | 0.0% | 7.1%
CCOc1c(OC(C)=O)ccc(/C=C/c2ccc3cccc(OC(C)=O)c3n2)c1[N+](=O)[O-] | -13.2% | -24.6 | -13.2 | -0.3% | -10.3%
O=C(O)c1cc(O)c2c(c1)C(=O)c1cccc(O)c1C2=O | 23.9% | -84.1* | -73.5* | -0.2% | ?
C/C(=N/NC(=O)c1cc(O)c(O)c(O)c1)c1ccc([N+](=O)[O-])cc1 | -3.1% | . | -5.7 | 5.9% | 17.8µM*
CCN(CC)S(=O)(=O)c1cccc(C(=O)OCC(=O)NCc2ccccc2OC)c1 | 3.8% | 0.7 | 1.3 | -0.2% | -0.5%
O=C(Nc1cccc(F)c1)C1CCCN(S(=O)(=O)c2ccccc2)C1 (stereo unspecified) | -2.9% | 2.7 | -5.3 | -0.5% | .
O=C(NC(c1ccc(-c2ccccc2)cc1)c1cnccn1)C1CCN(Cc2cccs2)CC1 (stereo unspecified) | . | -7.2 | -13.8 | . | .
Oc1ccccc1/C=N/NC(=S)NC1CC2C=CC1C2 (stereo unspecified) | -6.6% | -85.8* | -82.2* | ? | ?
COCc1c(C(=O)N/N=C\c2ccccn2)nnn1-c1nonc1N | -8.1% | -69.7* | -74.3* | 0.3% | .
Cc1cc(C)c(NC(=O)CSc2nnc(-c3ccccn3)n2N)c(Cl)c1 | 7.5% | ? | ? | -0.6% | 28.2µM*
COc1ccc(OCC(CO)N2CCN(c3ccccc3)CC2)cc1 (stereo unspecified) | . | -1.6 | 0.7 | . | .
Cc1ccc(C)c(NC(=O)CCC(=O)NNS(=O)(=O)c2ccc(Cl)cc2)c1 | 2.7% | 0.2 | 4.0 | -0.1% | -0.4%
O=C(Nc1ccccc1-c1ccccc1)c1ccccc1 | 13.5% | . | -1.6 | -0.8% | -0.6%
O=C(COc1ccccc1C(=O)N/N=C\c1ccc(O)c(O)c1)N/N=C/c1ccc(O)c(O)c1 | 2.1% | -76.7* | -79.2* | 0.3% | 1.58µM*
CCOC(=O)c1ccc2c(c1)C1C=CCC1C(C(=O)O)N2 (stereo unspecified) | 12.6% | . | . | 0.1% | 3.16µM*
CCCS(=O)(=O)NC(=O)C1(C)CCN(C(=O)CSc2ccccc2)C1 (stereo unspecified) | . | 3.8 | 4.4 | . | .
O=C1CSC(=S)N1N=C1CCCCCC1 | -5.6% | -10.3 | -80.0* | 6.3% | -28.3%
CC1CCCN(C(C(=O)NC2CCCCC2)c2cc3c(cc2[N+](=O)[O-])OCO3)C1 (stereo unspecified) | 2.5% | -6.1 | -7.5 | -0.7% | 11.2µM*
COCCN(Cc1nc(-c2ccc(-c3ccccc3)cc2)oc1C)C(C)C | 5.8% | . | -1.9 | 0.2% | -2.8%
SMILES | Eya2 phos inh | CtBP-E1A blk | Six1-Eya2 inh | B2AR arrestin | L3MBTL1 block
COc1cccc(/C=N/NC(=O)Cn2ccnc2C)c1 | -7.9% | 4.9 | -1.0 | -0.6% | -0.9%
COc1ccc(/C=N/Nc2nc(-c3cccnc3)nc3ccccc23)cc1OC | 22.6% | 0.0 | 8.3 | -0.1% | 5.4%
O=C(Nc1cccc(N2C(=O)C=CC2=O)c1)c1cccs1 | 22.1% | . | . | -0.3% | 28.2µM*
COc1ccc(-c2cc3ncc(C)n3c(Nc3ncccc3C(N)=O)n2)cc1OC | 2.5% | . | . | . | .
Oc1c(C(c2ccccn2)N2CCC(Cc3ccccc3)CC2)cc(Cl)c2cccnc12 (stereo unspecified) | 16.5% | -67.7* | -88.5* | ? | .
O=C(CSc1ccccn1)N/N=C/c1ccccc1[N+](=O)[O-] | 6.9% | -4.8 | 1.0 | -1.8% | -6.0%
COc1ccc(COC(=O)C2CCN(S(=O)(=O)c3ccc(OC)c(OC)c3)CC2)cc1 | 4.9% | . | 3.8 | 0.5% | -7.0%
Cn1nc(C2CC2)cc1NC(=O)C1(C)CCN1C(=O)c1ccccc1CCc1ccccc1 (stereo unspecified) | . | -9.5 | -8.8 | . | .
O=c1[nH]c2sc3c(c2c2nncn12)CCCC3 | -0.6% | -83.3* | -79.3* | 0.4% | -7.8%
COCCN1C[C@@H](CO)O[C@@H](n2cnc3c(NCc4ccc(F)cc4)ncnc32)C1 | . | 5.7 | 1.6 | . | .
Cc1[nH]c(=O)[nH]c(=O)c1/C=N/NC(=O)[C@H](C)N | ? | -29.5 | -66.4* | -1.0% | ?
COc1cc2[nH]cc(C(=O)NCc3cccs3)c(=O)c2cc1OC | . | -72.6* | ? | . | .
O=C(O)c1ccc2c(c1)C1C=CCC1C(c1ccncc1)N2 (stereo unspecified) | 2.1% | 2.2 | -1.9 | -0.1% | .
CC(=O)Oc1ccc2c(=O)c(/C=N/c3cc(=O)[nH]c(=S)[nH]3)coc2c1 | -16.7% | -4.2 | -74.6* | -0.7% | -13.1%
CCOc1ccc2c(c1)c(N=NC(=N)N)c(O)n2C | 1.0% | ? | -79.8* | 0.2% | -1.5%
O=C(N/N=C/c1cc(Br)c(O)c(Br)c1O)c1ccc2c(c1)OCCO2 | -0.5% | -97.1* | -84.9* | -0.3% | .
O=C(Nc1nc2ccc(F)cc2s1)c1ccccn1 | -17.0% | -92.4* | -76.9* | -0.4% | .
COc1ccc(Cc2nnc(NN)[nH]c2=O)cc1OC | -0.8% | 1.2 | -91.0* | 0.2% | .
CC(C)(C)NC(=O)CCN(/N=C/c1ccccc1)C1=NS(=O)(=O)c2ccccc21 | -5.3% | -65.3* | ? | -1.0% | .
COC(=O)c1c(NC(=O)C2COc3ccccc3O2)sc2c1CCN(C(=O)OC)C2 (stereo unspecified) | . | -1.6 | -2.3 | . | .
O=C(Cn1nnc(-c2ccccc2)n1)N/N=C/c1cc([N+](=O)[O-])ccc1O | 2.4% | 10.2 | ? | -0.5% | ?
Cc1cccc(N2NC(=O)/C(=C/c3ccc(-c4ccc(Cl)c(C(=O)O)c4)o3)C2=O)c1 | 14.3% | 4.1 | -14.7 | 0.0% | .
